PubChem BioAssay AID1479144 (National Center for Advancing Translational Sciences (NCATS), 2020)
Inconclusive results are not listed. A number with no mark means an inactive call. Activity calls are given as the source filed them. Calls come from the whole dose curve.

Assay: Confirmatory qHTS for Vero E6 cytotoxicity: counterscreen for inhibitors of SARS-S pseudo-typed particle cell entry
Details: cell viability; series mostly up to 57.1 µM; activity change, negative = cytotoxicity: at the top concentration

SMILES	activity change, negative = cytotoxicity	Potency
O=C1CCc2ccc(OCCCCN3CCN(c4cccc(Cl)c4Cl)CC3)cc2N1	-1.16%	–
CN1CCC(=C2c3ccccc3C=Cc3ccccc32)CC1	0%	–
CC(=O)N1CCN(c2ccc(OC[C@H]3CO[C@](Cn4ccnc4)(c4ccc(Cl)cc4Cl)O3)cc2)CC1	-20.5%	–
CN1CCC(=C2c3ccccc3CCc3sccc32)CC1	1.55%	–
CN(C/C=C/c1ccccc1)Cc1cccc2ccccc12	-9.07%	–
O=C(O)c1cc(O)c2c(c1)[C@H]([C@H]1c3cc(C(=O)O)cc(O)c3C(=O)c3c(O[C@@H]4O[C@H](CO)[C@@H](O)[C@H](O)[C@H]4O)cccc31)c1cccc(O[C@@H]3O[C@H](CO)[C@@H](O)[C@H](O)[C@H]3O)c1C2=O	3.1% [at 33 µM]	–
COc1c(OCCCN2CCOCC2)ccc2c3n(c(=NC(=O)c4cnc(N)nc4)nc12)CCN3	-8.49% [at 11.2 µM]	–
CCCCN=C(N)N=C(N)N	0%	–
CCOc1ccc(Cc2nccc3cc(OCC)c(OCC)cc23)cc1OCC	–	27.1 µM (active)
CCCCCCCCCCCCOCCOCCOCCOCCOCCOCCOCCOCCOCCO	-16.9%	–
CN1CCCCC1CCN1c2ccccc2Sc2ccc(S(C)=O)cc21 (centres undefined)	-13.1%	–
O=c1ccc2ccccc2o1	0%	–
CCCCc1oc2ccccc2c1C(=O)c1cc(I)c(OCCN(CC)CC)c(I)c1	0%	–
CCCN1C[C@H](C)[C@@H](O)[C@](C)(O)[C@@H](CC)OC(=O)[C@H](C)[C@@H](O[C@H]2C[C@@](C)(OC)[C@@H](O)[C@H](C)O2)C(C)[C@@H](O[C@@H]2O[C@H](C)C[C@H](N(C)C)[C@H]2O)[C@](C)(O)C[C@H]1C (some centres undefined)	-15.3%	–
